# An excerpt weighted towards active compounds, which were near 11% of everything screened.
# Tau FP inhib: blocks human tau fibril formation measured by polarization; P10636; K18 P301L tau heparin fibrillization, Alexa594 FP, 6 h; Potency, µM (series often up to 57.7 µM), for the others: top-dose activity, negative = inhibition, most hits filed as inhibitors; 280,000 tested, 0.39% active; note: potency is the fitted concentration of half-maximal effect; nearly all actives have a fitted effect of over 55% in size
# Target sequence (P10636 561-689 P618L limits assumed): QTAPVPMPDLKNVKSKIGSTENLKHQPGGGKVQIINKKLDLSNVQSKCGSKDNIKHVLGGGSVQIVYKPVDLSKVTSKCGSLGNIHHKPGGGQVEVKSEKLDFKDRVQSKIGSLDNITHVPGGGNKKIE
#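 Recombinant K18 P301L […], labeled with Alexa 594 at 0.24 uM over 15 uM unlabeled; heparin inducer 20 uM final; 37 C, 6 hr; FP endpoint.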
# G9a inh: inhibitors of human histone lysine methyltransferase G9a. Q96KQ7. G9a H3K9 monomethylation, AlphaScreen, 2 h. Potency, µM (series often up to 102 µM), for the others: at the top dose activity, negative = inhibition, actives largely listed as inhibitors. 350,000 tested, 8.8% active. AID 504332; note: potency is the fitted concentration of half-maximal effect; nearly all actives have a fitted effect of over 75% in size
# Target sequence (Q96KQ7 913-1193 limits assumed): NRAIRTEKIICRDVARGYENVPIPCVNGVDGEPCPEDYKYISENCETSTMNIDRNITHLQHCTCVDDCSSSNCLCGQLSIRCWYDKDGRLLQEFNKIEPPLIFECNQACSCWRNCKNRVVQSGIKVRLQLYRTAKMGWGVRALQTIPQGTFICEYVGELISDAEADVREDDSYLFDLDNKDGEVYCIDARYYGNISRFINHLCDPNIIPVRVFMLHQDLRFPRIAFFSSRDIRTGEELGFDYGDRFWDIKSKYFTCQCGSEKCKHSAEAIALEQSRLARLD
#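 AlphaScreen read-out: biotin-H3K9 peptide (500 nM) methylation by 20 nM enzyme with 20 uM SAM, 2 h at room temperature after 15 min compound preincubation; anti-monomethyl H3K9 antibody plus donor/acceptor beads, 10 min dark.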
# Tau fluor cs: counter-screen for tau fibril formation inhibitors. AID 1463. 280,000 tested, 0.93% active. tau K18 P301L Alexa594 fluorescence, heparin fibrillization. Potency, µM (highest dose often 57.7 µM), for the others: at the top dose activity change, negative = decrease; note: potency is the fitted concentration of half-maximal effect; nearly all actives have a fitted effect of over 55% in size
#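 Human K18 P301L tau (15 uM unlabeled plus 0.24 uM Alexa 594-labeled, final) in 100 mM sodium acetate pH 7 was mixed with compound and 20 uM heparin and incubated 6 hr at 37 C.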
# Sfp PPTase inh: inhibitors of Bacillus subtilis Sfp phosphopantetheinyl transferase. Biochemical Sfp PPTase activity, qHTS. AID 1490. Potency, µM, without a hit: largest response in the series, negative = inhibition, hits mostly inhibitors. 310,000 tested, 3.5% active. Q9F4F7;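 note: the enzyme is Sfp with the accession as filed and its product quenches rhodamine fluorescence; potency is the fitted concentration of half-maximal effect; 0% = enzyme reaction without inhibitor and -100% = no enzyme wells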
#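 Fluorescence-quenching assay: 15 nM Sfp-PPTase preincubated 15 min at room temperature with compound, then 5 uM rhodamine-CoA and 12.5 uM BHQ-2-labelled YbbR peptide added. Fluorescence (ex 525/em 598 nm) read at start and after 30 min; difference gives rate.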
# FBPA coupling cs: counter-screen for Giardia aldolase inhibitors: coupling enzyme system | activity change, negative = inhibition, % at 58.2 µM, hits read low | 290,000 tested, 0.67% active | coupling enzyme system counterscreen, AmpLite Red fluorescence; in the data active = activity change below about -30%
#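 Counterscreen lacking aldolase: glyceraldehyde-3-phosphate coupling-enzyme reagent preincubated 10 min at RT with compound (at 57.5 uM final), then substrate/coupling system with AmpLite Red added; fluorescence read at 525/598 nm after 20 min RT.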
# Tau fibril ThT: inhibitors of human tau fibril formation, thioflavin T binding | 270,000 tested, 2.1% active | Potency, µM (highest dose often 57.4 µM), without a hit: at the top dose activity, negative = inhibition, hits mostly inhibitors | AID 1460 | P10636 | recombinant tau K18 P301L (four-repeat tau fragment), heparin-induced fibrillization, ThT fluorescence; note: potency is the fitted concentration of half-maximal effect; nearly all actives have a fitted effect of over 55% in size
#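 Heparin-induced fibrillization of the P301L-mutant K18 repeat-domain fragment of human tau was followed by ThT binding in quantitative high-throughput format.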
# * marks the source's active call; other numbers are inactive results; ? = inconclusive; nt = not tested or not shown; [ ] = another dose, or the depositor's remark. Unless noted, calls come from the whole dose curve; as a rule, active = well fitted curve in the direction sought with a large enough effect; inconclusive = small, poorly fitted or top-dose-only effect, or another doubt; inactive = no such curve, though single readings can be large; an effect the other way counts as inactive or inconclusive. Unless noted, % is set by controls: 0 for no effect and ±100 for the full control effect.
SMILES,Tau FP inhib,G9a inh,Tau fluor cs,Sfp PPTase inh,FBPA coupling cs,Tau fibril ThT
COc1ccc(-c2cn3nc(N4CCC(C(=O)Nc5cc(Cl)ccc5OC)CC4)sc3n2)cc1,3%,-7%[59 µM],-28%,nt,nt,?
CCOC(=O)Cc1csc(NC(=O)CCC(=O)O)n1,9%,nt,22%,18%,9,9%
CC(=O)c1cccc(NS(=O)(=O)c2ccc(N/C=C/C(=O)c3ccc(F)cc3)cc2)c1,-4%,8.9µM*,1%,22%,-3,11%
CCOC(=O)c1cnc2c(OC)cccc2c1N1CCN(c2ccccc2OC)CC1,-17%,?,?,79µM*,-5,-15%
Cc1ccc(S(=O)(=O)/N=C2/NC(=O)/C(=C\c3ccco3)S2)cc1,-5%,40µM*,-9%,15%,17,-10%
NC(=O)c1ccc(N2CCC(C(N)=O)CC2)c([N+](=O)[O-])c1,8%,nt,3%,1%,0,-10%
CC(C)(C)c1ccc(OCCC(=O)Nc2cccc(S(=O)(=O)N3CCCC3)c2)cc1,nt,3.5µM*,nt,nt,nt,nt
Cc1ccc(/C=N/Nc2cc(C)nc(N3CCOCC3)n2)cc1,6%,3%,?,7%,0,?
CC1(C)Cc2c(c(N3CCOCC3)nc3snc(Br)c23)CO1,-13%,?,-3%,45µM*,6,?
C=CCNC(=S)N/N=C/c1ccc(-c2cc(Cl)ccc2Cl)o1,-3%,-34%,3%,-8%,-3,?
COCCN=c1scc(-c2cc(OC)c(OC)c(OC)c2)n1/N=C/c1c(C)[nH]c2ccccc12,6%,?,7.9µM*[quencher],-3%,-3,?
COc1cccc(NS(=O)(=O)c2ccc(NC(C)=O)cc2)c1,-1%,-41%[59 µM],-11%,13%,3,-2%
Cc1ccc(CCNC(=O)CS(=O)Cc2nc(-c3ccccc3Cl)oc2C)cc1 (centres undefined),2%,50µM*,-8%,-17%,nt,-14%
N#Cc1c(C#N)c(-c2ccccc2)n(-c2ccc(C(=O)O)cc2)c1N,-3%,56µM*,-4%,24%,12,-4%
O=C(COC(=O)C1=NN(c2ccccc2)C(=O)CC1)NCc1ccccc1Cl,nt,-8%[2.33 µM],nt,nt,nt,nt
CC(C)(C)OC(=O)N1Cc2ccccc2C[C@H]1C(=O)NCC(=O)NC1CCCCC1,nt,28%,nt,13%,nt,nt
CC1CCN(S(=O)(=O)c2ccc3c(ccn3CC(=O)NCc3ccc(N(C)C)cc3)c2)CC1,?,-18%[59 µM],?,nt,nt,0%
COc1ccc(OC)c(NC(=O)CSc2nnc(Cc3cccn3C)n2-c2ccc(F)cc2)c1,1%,?,-5%,-8%,2,-16%
CCN(CC(=O)Nc1ccc(OC)cc1)C(=O)c1ccc2c(c1)NC(=O)CS2,nt,45µM*,nt,nt,nt,nt
Cc1ccc(C(=O)N/C(=C\c2ccc(-c3ccccc3[N+](=O)[O-])o2)C(=O)NCCCN(C)C)cc1,nt,50µM*,nt,-11%,-24,nt
CN1C(=O)/C(=C/c2cccc([N+](=O)[O-])c2)C(=O)N1c1ccccc1,nt,14µM*,nt,50µM*,0,nt
COc1ccc(C)cc1Nc1n[n+](-c2ccccc2)c(-c2cc(OC)c(OC)cc2Br)s1,nt,40µM*,nt,-28%,-2,nt
COc1ccc2cc(CCNC(=O)c3ccc(Br)o3)c(=O)[nH]c2c1,-10%,50µM*,-7%,1%,1,?
COc1cc(OC)cc(C(=O)Nc2ccccc2N2CCOCC2)c1,5%,-2%,-9%,-4%,2,-9%
c1ccc(Cc2nn3c(Cn4nnc5ccccc54)nnc3s2)cc1,-2%,8.9µM*,-4%,35µM*,0,-9%
SMILES,Tau FP inhib,G9a inh,Tau fluor cs,Sfp PPTase inh,FBPA coupling cs,Tau fibril ThT
N=c1c2cn[nH]c2nc(SCC(=O)c2ccc(Br)cc2)n1-c1ccc(Br)cc1,?,15%,-6%,25%,4,4%
Cc1cccc(Cn2c(Cc3ccccc3)nc3ccccc32)c1,-1%,27%[59 µM],-3%,56µM*,10,-12%
O=C(C(c1ccccc1)c1ccccc1)N1CCOCC1,-16%,6%[59 µM],-1%,18%,2,-3%
COc1ccc(C(=O)COC(=O)/C=C/c2ccco2)cc1F,nt,19%[12.7 µM],nt,nt,nt,nt
Cc1ccc(NC(=S)c2nc3ccccc3[nH]2)c(C)c1,2%,?,?,-1%,0,?
O=C(CN1C(=O)C2(SCC(=O)N2c2ccccc2)c2ccccc21)NCc1ccccc1 (centres undefined),0%,-11%[59 µM],-10%,nt,nt,4%
CCN=c1scc(-c2ccccc2)n1/N=C/c1ccccn1,?,?,-23%,-22%,-3,?
CC(C)Cn1c(-c2ccccc2F)n[nH]c1=S,-5%,1.4µM*,4%,?,-2,3%
O=C(NC1CCCCCC1)C1CC(=O)N(c2ccc(Cl)cc2)C1 (centres undefined),nt,-20%,nt,15%,0,nt
CCCSc1nnc(CSc2nc(C)cc(C)n2)n1C,9%,-6%,3%,14%,-2,-5%
CC(C)NCCCOc1ccc(C(C)(C)c2ccccc2)cc1,5%,?,-12%,?,0,-12%
COc1ccc(C2C(=O)N(C3CCCCC3)CC(=O)N2Cc2ccco2)cc1 (centres undefined),-12%,25µM*,-7%,22µM*,-1,-14%
CN(C)c1ccc(/C=N/N2C(=S)SC(C)(C)C2N(O)C(=O)Nc2ccc([N+](=O)[O-])cc2)cc1 (centres undefined),6%,16%[12.7 µM],11µM*[quencher],19%,0,18µM*
COc1ccc(-n2ccnc2)cc1,-2%,32%[12.7 µM],4%,24%,1,-3%
COc1ccc(N2CCN(Cc3cc(OC)c(O)c([N+](=O)[O-])c3)CC2)cc1,-3%,7.1µM*,-13%,?,0,?
CC(C)Cc1nn2c(=O)cc(COC(=O)c3cccc(NC(=O)CCc4ccccc4)c3)nc2s1,6%,-12%[12.7 µM],-15%,nt,nt,0%
C1CN(CC23CC4CC(CC(C4)C2)C3)CCO1,-8%,7.9µM*,-5%,-5%,8,-6%

# Bioassay records: PubChem, National Center for Advancing Translational Sciences (NCATS)
